Bioassay records (PubChem BioAssay)
HTT cytoprotect: cytoprotection in Huntington HTT-Q103 PC12 cell model. PC12 HTT-Q103 induced, cytoprotection, ATP luminescence, 40 h. Potency, µM (titrated, usually from 56.4 µM), without a hit: cytoprotection (ATP increase), actives largely listed as activators. actives 0.14% (n = 230,000); also: potency is read from the fitted curve at half-maximal effect; % of control where 0% means no effect; nearly all actives have a fitted effect of over 45% in size
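PC12 cells stably carrying ecdysone-inducible Htt exon 1 (Q103)–GFP were induced with 100 nM tebufenozide (final) alongside library compounds in a dose series. Cytoprotection was scored as retained ATP by ATPlite luminescence.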
HTT aggregate: reduces HttQ103-GFP aggregates in PC12 cells; PC12 HttQ103-GFP aggregates, Acumen cytometry, 40 h; Potency, µM (highest dose often 46.1 µM), for inactives: top-dose activity change, negative = inhibition, usual class: inhibitors; actives 1.1% (n = 220,000); also: potency is read from the fitted curve at half-maximal effect; % is scaled to controls: 0 for no effect and ±100 for the full control effect; nearly all actives have a fitted effect of over 60% in size
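Inducible Q103 Huntingtin exon 1–GFP PC12 line, 1500 cells/well in phenol red free DMEM with 5% equine and 5% calf serum. Tebufenozide 100 nM induced expression; compounds titrated; aggregates quantified by cytometry.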
PNC inhibitor: blocks assembly of the perinucleolar compartment | actives 3.1% (n = 140,000) | AID 2417 | activity change (PNC), negative = inhibition, % at 10 µM | PC3M PTB-GFP, PNC prevalence imaging, 16 h; stronger effect = lower value;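 active = readout at or below -70, meaning at least 70% loss of cells showing the perinucleolar compartment, a nuclear body marking cancer cells; inconclusive = readout between -30 and a set limit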;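 also: plate controls were DMSO wells for no effect and camptothecin positive control wells for full effect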
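Compounds are pinned in duplicate onto adhered PC3M cells stably expressing GFP-tagged PTB and incubated 16 h at 37 C. Cells are then fixed, nuclei stained with Hoechst, and PNC-positive cells counted.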
Numbers without * were called inactive; [ ] = another dose, or the depositor's remark. Shown is part of a subset that was picked to be rich in hits. Unless noted, calls follow the shape of the dose curve; as a rule, active = well fitted curve in the direction sought with a large enough effect; inconclusive = small, poorly fitted or top-dose-only effect, or another doubt; inactive = no such curve, though single readings can be large; an effect the other way counts as inactive or inconclusive.

How did CC1(C)N=C(SCC(=O)Nc2ccc(Cl)cc2)C(c2ccc(Cl)cc2)=N1 do in these assays?
HTT cytoprotect: 8.1%; HTT aggregate: inconclusive; PNC inhibitor: inconclusive

What do the screens show for `N#C/C(=C\c1ccc(OCc2ccc(F)cc2)cc1)C(=O)Nc1cccc(C(=O)O)c1`?
HTT cytoprotect: 4.8%[10 µM]; HTT aggregate: -4.9%[9.22 µM]

What do the screens show for `O=C(Nc1ccc(Cl)cn1)c1ccc([N+](=O)[O-])o1`?
HTT cytoprotect: 9.7%[10 µM]; HTT aggregate: 27.4%[9.22 µM]

What do the screens show for `CCCCCCCN1C2=NCCN2c2ccccc21`?
HTT cytoprotect: 2.4%[10 µM]; HTT aggregate: -7.6%[9.22 µM]

How did O=[N+]([O-])c1ccc2ncnc(Nc3ccc4c(c3)OCCO4)c2c1 do in these assays?
HTT cytoprotect: -62.4%; HTT aggregate: 14.1µM*

Results for O=C(COC(=O)c1ccccc1[N+](=O)[O-])c1ccc(C2CCCCC2)cc1 ?
HTT cytoprotect: 6.4%; HTT aggregate: inconclusive; PNC inhibitor: 0.8

What do the screens show for `COC(=O)c1ccc(COc2ccccc2/C=N/NC(N)=O)o1`?
HTT cytoprotect: -24.5%[10 µM]; HTT aggregate: -4.0%[9.22 µM]

What do the screens show for `CNC(=O)c1nn(-c2ccc(Cl)cc2)ccc1=O`?
HTT cytoprotect: 15.8%[10 µM]; HTT aggregate: 13.6%; PNC inhibitor: 17.2

Results for Cc1cccc(C)c1NC(=O)CC1SC2=NCCN2C1=O (configuration not stated) ?
HTT cytoprotect: -10.4%; HTT aggregate: 9.6%; PNC inhibitor: 0.1

Results for CC(C)(C)NCc1cc2ccccc2[nH]c1=O ?
HTT cytoprotect: -21.3%; HTT aggregate: 3.5%[9.22 µM]; PNC inhibitor: -11.2

What do the screens show for `COc1ccc(Cc2nn3c(Cn4nnc5ccccc54)nnc3s2)cc1`?
HTT cytoprotect: 13.9%[10 µM]; HTT aggregate: -7.4%; PNC inhibitor: inconclusive

What do the screens show for `O=C(COC(=O)CNC(=O)c1ccccc1)Nc1ccccc1Cl`?
HTT cytoprotect: -9.0%[10 µM]; HTT aggregate: -3.1%

Results for Cc1cccc(C(=O)Nc2ccc(O)c3c(=O)cc(-c4ccccc4Cl)oc23)c1 ?
HTT aggregate: -18.8%; PNC inhibitor: 60.3

How did O=C(COC(=O)CCSc1ccc(Cl)cc1)Nc1ccc(F)cc1 do in these assays?
HTT cytoprotect: 0.0%[10 µM]; HTT aggregate: -4.1%; PNC inhibitor: 11.8

How did COc1ccc(-n2c(-c3ccc(Br)cc3)c[n+]3c2CCc2ccccc2-3)cc1 do in these assays?
HTT cytoprotect: -12.6%[10 µM]; HTT aggregate: 12.6µM*; PNC inhibitor: -134.0*

Results for COc1cc(/C=C/C(=O)OCC(=O)NC(=O)NC(C)C)ccc1OCC#N ?
HTT cytoprotect: -1.5%[10 µM]; HTT aggregate: 17.7%; PNC inhibitor: -85.1*

Results for Cc1cc(C(=O)N2CCN(c3ccc(C(F)(F)F)cn3)CC2)c(C)o1 ?
HTT cytoprotect: 26.7%[10 µM]; HTT aggregate: -15.1%[9.22 µM]

Results for CCCc1nc2ccc(NC(=O)c3ccco3)cc2c(=O)n1Cc1ccccc1Cl ?
HTT cytoprotect: -3.8%[10 µM]; HTT aggregate: 3.8%; PNC inhibitor: -100.0*

How did COc1cc2c(C#N)c(N3CCN(C)CC3)nc(N)c2c(N)n1 do in these assays?
HTT cytoprotect: -20.2%; HTT aggregate: -32.9%; PNC inhibitor: -19.2

What do the screens show for `Nc1cccnc1Sc1cc(Cl)c(Cl)cc1Cl`?
HTT cytoprotect: -14.4%; HTT aggregate: -4.0%; PNC inhibitor: 8.3

How did Cc1ccccc1SCC(=O)OCC(=O)Nc1sccc1C(N)=O do in these assays?
HTT cytoprotect: 9.2%[10 µM]; HTT aggregate: -2.2%; PNC inhibitor: 25.4

What do the screens show for `CCCCCc1ccc(OCCC[n+]2ccccc2)c(CCCCC)c1`?
HTT cytoprotect: -95.9%[10 µM]; HTT aggregate: 3.16µM*

What do the screens show for `CCOC(=O)C1CCN(S(=O)(=O)c2ccc(OCC(=O)OC)cc2)CC1`?
HTT cytoprotect: 6.0%[0.074 µM]; HTT aggregate: -6.5%; PNC inhibitor: inconclusive

What do the screens show for `COc1ccc(C2C(C#N)=C(C)NC3=C2C(=O)c2ccccc23)cc1` (configuration not stated)?
HTT cytoprotect: 6.0%; HTT aggregate: -36.5%; PNC inhibitor: 26.6

What do the screens show for `COc1ccc(OC)c(S(=O)(=O)N2CCC(C(=O)N3CCN(Cc4ccccc4)CC3)CC2)c1`?
HTT cytoprotect: 15.0%; HTT aggregate: -28.1%; PNC inhibitor: -80.4*

What do the screens show for `Cn1nnnc1SCCNCc1cc(Cl)ccc1OCc1ccccc1`?
HTT cytoprotect: 16.5%[10 µM]; HTT aggregate: 25.1µM*; PNC inhibitor: -3.3

How did O=C(CSc1nnc(-c2ccccc2Cl)n1Cc1ccco1)Nc1ccc2c(c1)OCCO2 do in these assays?
HTT cytoprotect: -8.7%[0.074 µM]; HTT aggregate: 8.7%; PNC inhibitor: -96.2*

Results for CCOc1ccccc1OCC(=O)Nc1ccc(S(=O)(=O)Nc2ncccn2)cc1 ?
HTT cytoprotect: 12.3%[10 µM]; HTT aggregate: 20.8%; PNC inhibitor: 55.5

Results for Nn1c(SCc2ccc(F)cc2)nnc1-c1ccccn1 ?
HTT cytoprotect: 18.2%[10 µM]; HTT aggregate: 13.0%[9.22 µM]

How did CCCCOc1c(Br)cc(/C=N/O)cc1OCC do in these assays?
HTT cytoprotect: 1.9%[1.9 µM]; HTT aggregate: -19.4%; PNC inhibitor: 9.1

Results for O=C(NCc1cccs1)c1cc(-c2ccc(O)cc2)on1 ?
HTT cytoprotect: -15.2%[10 µM]; HTT aggregate: -0.9%[9.22 µM]

How did COc1cc(C2CC(=O)n3c(nc4ccccc43)S2)cc(OC)c1OC (configuration not stated) do in these assays?
HTT cytoprotect: -0.5%[10 µM]; HTT aggregate: 14.0%; PNC inhibitor: -97.6*

How did CC1(C)Cc2nc3sc4c(SCC(=O)O)ncnc4c3cc2CO1 do in these assays?
HTT cytoprotect: -67.0%[10 µM]; HTT aggregate: 0.7%[9.22 µM]

Results for CC1(C(=O)NCc2ccccn2)C=CCN1C(=O)c1ccccc1 (configuration not stated) ?
HTT cytoprotect: -1.6%; HTT aggregate: 22.8%; PNC inhibitor: -118.9*

How did COc1cc2c(C#N)c(N3CCN(c4ccccc4OC)CC3)nc(N)c2c(N)n1 do in these assays?
HTT cytoprotect: 12.7%[10 µM]; HTT aggregate: 11.2µM*; PNC inhibitor: -9.7

Results for O=C(C1CCC(CNc2c(N3CCCCC3)c(=O)c2=O)CC1)N1CCCC1 (configuration not stated) ?
HTT cytoprotect: -10.1%[10 µM]; HTT aggregate: -20.5%[9.22 µM]

Results for CN1C(=O)CC(C(=O)O)SC1=Nc1cc(Cl)c(O)c(Cl)c1 (configuration not stated) ?
HTT cytoprotect: 9.5%; HTT aggregate: 7.5%; PNC inhibitor: -5.2

How did COC(=O)C1=C(Cn2cnc3ccccc32)NC(=O)NC1c1cc(C)ccc1C (configuration not stated) do in these assays?
HTT cytoprotect: 13.4%; HTT aggregate: -0.4%; PNC inhibitor: -103.4*

How did C/C(=N\NC(=O)C(C)Oc1ccc([N+](=O)[O-])cc1)c1ccccn1 (configuration not stated) do in these assays?
HTT cytoprotect: -71.5%; HTT aggregate: 10µM*; PNC inhibitor: 99.5

Results for Cc1cc(C)nc(SCC(=O)Nc2ccc(S(=O)(=O)Nc3ncccn3)cc2)n1 ?
HTT cytoprotect: -45.3%[10 µM]; HTT aggregate: -12.4%[9.22 µM]

How did COc1ccccc1C1N(c2cc(Cl)ccc2OC)C(=O)C2CCCN21 (configuration not stated) do in these assays?
HTT cytoprotect: -3.4%; HTT aggregate: -14.3%; PNC inhibitor: -105.7*

What do the screens show for `N#CCSc1nnc(C2CCCCC2)n1Cc1ccccc1`?
HTT cytoprotect: 3.9%[10 µM]; HTT aggregate: -2.5%; PNC inhibitor: inconclusive
